Measured values: the supplement of paper PMC9262897, “Low-cost anti-mycobacterial drug discovery using engineered E. coli” (Nature Communications, 2022)
Where a name gives a salt, the structure may show the parent alone. ± gives the standard deviation of the averaged measurements.

How the values were obtained:
Experiment in all cases: growth (OD600 after 10 h); higher = more growth (less inhibition)
[1] = system: E. coli TESEC Alr+ wild-type control; details: compound 0.1 mM; raw OD600 reference: median of DMSO wells 0.241, cell-free background 0.041
Procedure: (§1)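 TESEC Mtb Alr E. coli, or the Alr+ wild-type control, in 384-well plates with Prestwick library compounds at 0.1 mM and 1% DMSO, across arabinose induction levels of 1E3 to 1E7 nM. Growth is read as OD600 after 10 h at 37 °C in triplicate biological replicates.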

E. coli TESEC Mtb Alr [2] = details: compound 0.1 mM
Procedure: as §1

E. coli TESEC Mtb Asd = details: compound 0.1 mM
Procedure: (§2)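 TESEC E. coli strains in which the native enzyme is deleted and replaced by arabinose-inducible Mtb Asd, DapB, CysH or TrpD, each grown in its selective medium. Strains were screened against the Prestwick library at 0.1 mM and 1% DMSO in 384-well format at low and high arabinose induction. Growth is read as OD600 after 10 h in triplicate.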

E. coli TESEC Mtb DapB = details: compound 0.1 mM
Procedure: as §2

[3] = system: E. coli TESEC Alr+ wild-type control; details: compound 0.1 mM; raw OD600 reference: median of DMSO wells 0.49, cell-free background 0.052
Procedure: (§3)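 TESEC Mtb Alr E. coli (ΔaraC ΔtolC ΔentC Δalr ΔdadX, arabinose-inducible Mtb Alr) or the Alr+ wild-type control strain, grown in defined M9-fructose medium without D-alanine in 96-well plates with Prestwick library compounds at 0.1 mM and 1% DMSO. Low Alr induction is 0.1 µM arabinose and high induction is 10 mM arabinose.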

E. coli TESEC Mtb Alr [4] = details: compound 0.1 mM; remark: listed apart in the source
Procedure: as §3

[5] = arabinose 1000 nM, raw OD600 reference: median of DMSO wells 0.294, cell-free background 0.041
[6] = arabinose 10000 nM, raw OD600 reference: median of DMSO wells 0.264, cell-free background 0.041
[7] = arabinose 100000 nM, raw OD600 reference: median of DMSO wells 0.201, cell-free background 0.041
[8] = arabinose 1000000 nM, raw OD600 reference: median of DMSO wells 0.193, cell-free background 0.041
[9] = arabinose 10000000 nM, raw OD600 reference: median of DMSO wells 0.146, cell-free background 0.041
[10] = arabinose induction (level): High, raw OD600 reference: median of DMSO wells 0.331, cell-free background 0.041
[11] = arabinose induction (level): Low, raw OD600 reference: median of DMSO wells 0.417, cell-free background 0.041
[12] = arabinose induction (level): High, raw OD600 reference: median of DMSO wells […], cell-free background 0.041
[13] = arabinose induction (level): Low, raw OD600 reference: median of DMSO wells 0.227, cell-free background 0.041
[14] = arabinose 100 nM, raw OD600 reference: median of DMSO wells 0.413, cell-free background 0.052
[15] = arabinose 10000000 nM, raw OD600 reference: median of DMSO wells […], cell-free background 0.052

## Clc1ccc(CCC(Cn2ccnc2)Sc2c(Cl)cccc2Cl)cc1 (stereo not drawn) [Butoconazole nitrate]
[1]
  growth: 0.0548 ± 0.0082
E. coli TESEC Mtb Alr [2]; [5]
  growth: 0.0578 ± 0.0014
E. coli TESEC Mtb Alr [2]; [6]
  growth: 0.066 ± 0.0018
E. coli TESEC Mtb Alr [2]; [7]
  growth: 0.0622 ± 0.00087
E. coli TESEC Mtb Alr [2]; [8]
  growth: 0.0664 ± 0.00089
E. coli TESEC Mtb Alr [2]; [9]
  growth: 0.0514 ± 0.0014
E. coli TESEC Mtb Asd; [10]
  growth: 0.0629 ± 0.00052
E. coli TESEC Mtb Asd; [11]
  growth: 0.0669 ± 0.0063
E. coli TESEC Mtb DapB; [12]
  growth: 0.0705 ± 0.0052
E. coli TESEC Mtb DapB; [13]
  growth: 0.0712 ± 0.0093
[3]
  growth: 0.0876 ± 0.003
E. coli TESEC Mtb Alr [4]; [14]
  growth: 0.1 ± 0.057
E. coli TESEC Mtb Alr [4]; [15]
  growth: 0.115 ± 0.013

## COc1cccc2c1C(=O)c1c(O)c3c(c(O)c1C2=O)C[C@@](O)(C(=O)CO)C[C@@H]3O[C@H]1C[C@H](N)[C@H](O)[C@H](C)O1 [Doxorubicin hydrochloride]
[1]
  growth: 0.0471 ± 0.00081
E. coli TESEC Mtb Alr [2]; [5]
  growth: 0.0479 ± 0.0023
E. coli TESEC Mtb Alr [2]; [6]
  growth: 0.047 ± 0.002
E. coli TESEC Mtb Alr [2]; [7]
  growth: 0.0467 ± 0.00066
E. coli TESEC Mtb Alr [2]; [8]
  growth: 0.04497 ± 0.00012
E. coli TESEC Mtb Alr [2]; [9]
  growth: 0.0474 ± 0.0025
E. coli TESEC Mtb Asd; [10]
  growth: 0.0664 ± 0.0059
E. coli TESEC Mtb Asd; [11]
  growth: 0.0616 ± 0.0028
E. coli TESEC Mtb DapB; [12]
  growth: 0.0535 ± 0.00072
E. coli TESEC Mtb DapB; [13]
  growth: 0.0539 ± 0.001
[3]
  growth: 0.05757 ± 0.00055
E. coli TESEC Mtb Alr [4]; [14]
  growth: 0.0599 ± 0.0035
E. coli TESEC Mtb Alr [4]; [15]
  growth: 0.0585 ± 0.00087

## CN1CCC(=C2c3ccccc3CC(=O)c3sccc32)CC1 [Ketotifen fumarate]
[1]
  growth: 0.196 ± 0.0062
E. coli TESEC Mtb Alr [2]; [5]
  growth: 0.254 ± 0.0091
E. coli TESEC Mtb Alr [2]; [6]
  growth: 0.246 ± 0.01
E. coli TESEC Mtb Alr [2]; [7]
  growth: 0.206 ± 0.032
E. coli TESEC Mtb Alr [2]; [8]
  growth: 0.131 ± 0.0024
E. coli TESEC Mtb Alr [2]; [9]
  growth: 0.143 ± 0.0042
E. coli TESEC Mtb Asd; [10]
  growth: 0.198 ± 0.036
E. coli TESEC Mtb Asd; [11]
  growth: 0.39 ± 0.042
E. coli TESEC Mtb DapB; [12]
  growth: 0.239 ± 0.043
E. coli TESEC Mtb DapB; [13]
  growth: 0.217 ± 0.02
[3]
  growth: 0.54 ± 0.048
E. coli TESEC Mtb Alr [4]; [14]
  growth: 0.405 ± 0.0086
E. coli TESEC Mtb Alr [4]; [15]
  growth: 0.303 ± 0.017

## CCOC(=O)NNc1nncc2ccccc12 [Todralazine hydrochloride]
[1]
  growth: 0.252 ± 0.0065
E. coli TESEC Mtb Alr [2]; [5]
  growth: 0.3001 ± 0.00089
E. coli TESEC Mtb Alr [2]; [6]
  growth: 0.252 ± 0.0082
E. coli TESEC Mtb Alr [2]; [7]
  growth: 0.246 ± 0.03
E. coli TESEC Mtb Alr [2]; [8]
  growth: 0.181 ± 0.0025
E. coli TESEC Mtb Alr [2]; [9]
  growth: 0.16 ± 0.005
E. coli TESEC Mtb Asd; [10]
  growth: 0.361 ± 0.1
E. coli TESEC Mtb Asd; [11]
  growth: 0.346 ± 0.078
E. coli TESEC Mtb DapB; [12]
  growth: 0.206 ± 0.011
E. coli TESEC Mtb DapB; [13]
  growth: 0.275 ± 0.03
[3]
  growth: 0.452 ± 0.021
E. coli TESEC Mtb Alr [4]; [14]
  growth: 0.406 ± 0.0052
E. coli TESEC Mtb Alr [4]; [15]
  growth: 0.271 ± 0.17

## COc1ccccc1N1CCN(CCCCNC(=O)c2ccc3ccccc3c2)CC1
[1]
  growth: 0.149 ± 0.0027
E. coli TESEC Mtb Alr [2]; [5]
  growth: 0.179 ± 0.013
E. coli TESEC Mtb Alr [2]; [6]
  growth: 0.2704 ± 0.0024
E. coli TESEC Mtb Alr [2]; [7]
  growth: 0.195 ± 0.019
E. coli TESEC Mtb Alr [2]; [8]
  growth: 0.124 ± 0.0029
E. coli TESEC Mtb Alr [2]; [9]
  growth: 0.182 ± 0.0013
E. coli TESEC Mtb Asd; [10]
  growth: 0.156 ± 0.0093
E. coli TESEC Mtb Asd; [11]
  growth: 0.265 ± 0.013
E. coli TESEC Mtb DapB; [12]
  growth: 0.188 ± 0.017
E. coli TESEC Mtb DapB; [13]
  growth: 0.2 ± 0.012
[3]
  growth: 0.374 ± 0.0092
E. coli TESEC Mtb Alr [4]; [14]
  growth: 0.398 ± 0.0097
E. coli TESEC Mtb Alr [4]; [15]
  growth: 0.181 ± 0.024

## COC(=O)Nc1nc2cc(C(=O)c3cccs3)ccc2[nH]1 [Nocodazole]
[1]
  growth: 0.251 ± 0.0038
E. coli TESEC Mtb Alr [2]; [5]
  growth: 0.292 ± 0.018
E. coli TESEC Mtb Alr [2]; [6]
  growth: 0.269 ± 0.0045
E. coli TESEC Mtb Alr [2]; [7]
  growth: 0.211 ± 0.0085
E. coli TESEC Mtb Alr [2]; [8]
  growth: 0.185 ± 0.0053
E. coli TESEC Mtb Alr [2]; [9]
  growth: 0.142 ± 0.0038
E. coli TESEC Mtb Asd; [10]
  growth: 0.345 ± 0.023
E. coli TESEC Mtb Asd; [11]
  growth: 0.415 ± 0.034
E. coli TESEC Mtb DapB; [12]
  growth: 0.186 ± 0.0079
E. coli TESEC Mtb DapB; [13]
  growth: 0.215 ± 0.044
[3]
  growth: 0.465 ± 0.044
E. coli TESEC Mtb Alr [4]; [14]
  growth: 0.419 ± 0.0079
E. coli TESEC Mtb Alr [4]; [15]
  growth: 0.382 ± 0.044
